# Experimental data as given in PubChem BioAssay (NCI).
# The panel holds about 83,000 compounds, 20% with a hit somewhere; the sample as a whole holds those more often.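 The endpoint reported here, percent growth, reads 100 for growth as untreated, 0 for no net growth and -100 for all cells dead.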 A number with no mark means an inactive call. The source made the active and inactive calls. The calls were made as follows: active = growth percent below 10; inactive = the rest.
# What was measured:
# Experiment in all cases: NCI-60 one-dose screen, 48 h (100 = growth as untreated, 0 = no growth, -100 = all killed)
# Conditions in all cases: 10 µM unless noted
# NCI-H23 lung = system: NCI-H23 lung
# NCI-H226 lung = system: NCI-H226 lung
# NCI-H322M lung = system: NCI-H322M lung
# HOP-62 NSCLC = system: HOP-62 NSCLC
# NCI-H460 lung = system: NCI-H460 lung
# HOP-92 NSCLC = system: HOP-92 NSCLC
# A549/ATCC NSCLC = system: A549/ATCC NSCLC
# 786-0 renal = system: 786-0 renal
# COLO 205 colon = system: COLO 205 colon
# NCI-H522 lung = system: NCI-H522 lung
SMILES,growth (NCI-H23 lung),growth (NCI-H226 lung),growth (NCI-H322M lung),growth (HOP-62 NSCLC),growth (NCI-H460 lung),growth (HOP-92 NSCLC),growth (A549/ATCC NSCLC),growth (786-0 renal),growth (COLO 205 colon),growth (NCI-H522 lung)
CCOC(=O)c1csc(NC(=O)COc2cccc(/C=C3\Oc4cc(OC)ccc4C3=O)c2)n1,90.7%,89.5%,99.7%,125%,107%,62.6%,94%,110%,110%,
NC(N)=Nc1nc2ccccc2n2c1nc1ccccc12,36.3%,56.7%,43.7%,40.4%,8.12% (active),56.6%,17.7%,33.5%,30.3%,
Cc1ccc2nc(NC(=O)CSc3nc(-c4ccccc4)c(C#N)c(=O)n3Cc3ccccc3)sc2c1,85.9%,85.2%,96.4%,77.8%,98.3%,54.9%,104%,99.3%,104%,
O=C1Nc2ccc(F)cc2C12Nc1cc(Cl)ccc1S2 (stereo unspecified),80.1%,108%,84.6%,111%,89.5%,-5.66% (active),94.9%,105%,112%,
COC(=O)/C=C1\S/C(=N\NS(=O)(=O)c2ccc(C)cc2)N(c2ccccc2)C1=O,102%,97.8%,99.6%,99.4%,104%,91.4%,98.6%,108%,121%,
O=C(NC(CSSCC(NC(=O)c1ccccc1)C(=O)O)C(=O)O)c1ccccc1 (stereo unspecified),101%,98.7%,103%,95.6%,107%,88.3%,104%,105%,114%,
Cc1ccccc1NC(=O)N/C(N)=N/c1nc(-c2cccc([N+](=O)[O-])c2)cs1,16.8%,58.8%,90.7%,42.3%,27%,60.2%,54.2%,71.6%,37.5%,
COc1cc(N=Nc2cc(Cc3ccc(N(C)C)cc3)c(N)cc2N(C)C)c2ncccc2c1,1.24% (active),19.4%,11%,20%,-60.2% (active),-8.54% (active),-45.9% (active),-88.9% (active),-33.7% (active),
COc1cc(/C=C2\C(=O)ON=C2C)cc(OC)c1OC,98.6%,100%,95.1%,97%,110%,87.8%,96.1%,103%,105%,
COc1cccc(-c2nn(-c3ccccc3)cc2-c2ccnc(NCCCNC(=O)c3cccc(C(F)(F)F)c3)c2)c1,27.3%,13.3%,75.3%,48.3%,23.4%,9.4% (active),8.6% (active),29.8%,9.99% (active),0.301% (active)
CC(C)=C[C@@H]1c2c(c3ccccc3n(C)c2=O)O[C@H]2c3c(c4ccccc4n(C)c3=O)OC(C)(C)[C@@H]12,99.6%,101%,112%,115%,75.3%,-4.59% (active),89.3%,93.5%,95.3%,
CCCCn1c(=O)c2c(nc(NCCc3ccc(O)c(O)c3)n2CCC)n(CCCC)c1=O,87.1%,87.7%,94.2%,96.8%,92.9%,69.8%,76.9%,81.3%,70.3%,
O=C(CCc1nnc(CN(c2ccccc2)c2ccccc2)o1)c1nc2ccccc2[nH]1,85.1%,107%,84.4%,89.1%,99.6%,,94.7%,100%,102%,73.9%
Cc1ccc(Cl)cc1NC(=O)c1cc2ccccc2cc1O,-30.4% (active),-35.6% (active),-3.32% (active),-23.8% (active),-22.5% (active),,13.9%,-6.83% (active),1.54% (active),-18% (active)
O=C(N/N=C/c1ccncc1)c1ccc(C(F)(F)F)nc1Nc1cccc(C(F)(F)F)c1,,23.7%,8.36% (active),13.3%,14.3%,3.81% (active),16.1%,-27.9% (active),-3.93% (active),-9.51% (active)
C=C1C(=O)O[C@H]2[C@H]1CC/C(COC(=O)C(=O)c1cn(C)c3ccc(OC)cc13)=C\CC[C@@]1(C)O[C@@H]21,-36.1% (active),-67.5% (active),-62.2% (active),-45.9% (active),-76.3% (active),,-62% (active),-87.4% (active),-57% (active),-61.4% (active)
CCOc1c(C#N)nnc2c(C#N)c(NC(=O)c3ccccc3)nn12,90.8%,92.6%,95%,96.6%,111%,,95%,98.4%,107%,95%
COc1ccc(CN2C(=O)C(Cl)=C(Nc3cccc(C(F)(F)F)c3)C2=O)cc1,36.8%,49.5%,84.3%,28.3%,22%,,59.2%,37.8%,36.5%,40.6%
O=C(NCCc1ccc(O)c(O)c1)C12CC3CC(CC(C3)C1)C2,84.9%,93.7%,114%,74.3%,110%,,105%,87.9%,90%,9.83% (active)
Cc1occc1-c1n[nH]c(=S)n1N1C(=O)CSC1=S,102%,98.7%,99.4%,104%,104%,,103%,100%,111%,89.3%
N#Cc1c2c(nn(-c3ccccc3)c1=O)C(O)=C([N+](=O)[O-])C(c1ccccc1)C2 (stereo unspecified),86%,102%,93.1%,78.3%,91.6%,,93.4%,58%,99.4%,77.8%
COc1ccc2occ(C3=C(c4c[nH]c5ccccc45)C(=O)N(O)C3=O)c2c1,86.3%,78.7%,93.7%,86.3%,95.4%,,93.6%,91.3%,98.5%,58.1%
CNS(=O)(=O)c1n[nH]nc1-c1cc(C(C)(C)C)c(O)c(C(C)(C)C)c1,105%,104%,102%,84.7%,109%,,89.5%,91.2%,103%,80.2%
N#CC1=C(/N=C/c2ccccc2)Oc2c(ccc3ccccc23)C1c1ccccc1 (stereo unspecified),28.6%,52.9%,45.6%,21.1%,11.6%,,21%,23.2%,-23.2% (active),
CCCCCCCCCCCC(c1ccccc1)[N+](C)(C)C (stereo unspecified),15.7%,21%,57.3%,16.9%,16.4%,,28.2%,20.5%,-74.7% (active),5.04% (active)
CCN(CC)CCCNc1ccc(Nc2ccc(OC)cc2)cc1,92.3%,110%,83.3%,98.1%,64.2%,,92.1%,94.2%,85.7%,64%
O=C(N/N=C/C=C/c1ccc([N+](=O)[O-])o1)c1cc2ccccc2cc1O,-54.6% (active),-72.3% (active),-6.76% (active),-33.9% (active),-14.3% (active),,4.04% (active),-18.4% (active),-100% (active),
COc1ccc(NC(=O)CSc2nc(C)c(C(C)=O)n2-c2ccc(Cl)cc2)cc1,90.6%,86.6%,100%,88.5%,102%,,97.1%,106%,102%,78.1%
